Compound activity: PubChem BioAssay, National Center for Advancing Translational Sciences (NCATS)
Sampled rows, rich in hits. Any-hit rate of the full collection: about 6.1%.
Hsp90 Hop PPI: changes Hsp90-Hop TPR2A binding signal, up or down; AlphaScreen TPR2A-His6 binding biotin-Hsp90 C-terminal peptide; hit rate 0.44% among 71,000; Potency, µM (top dose mostly 57 µM), without a hit: top-dose activity change, negative = inhibition; active means well fitted curve in either direction with a large enough effect; inconclusive means small, poorly fitted or top-dose-only effect, or another doubt
Bst PK mod: modulators of Bacillus stearothermophilus pyruvate kinase | hit rate 1.2% among 51,000 | purified pyruvate kinase, luminescence ATP production; ribose 5-phosphate activator present at AC10 | Potency, µM; in the data active means potency below about 11 µM; inconclusive means mostly about 12 µM to 25 µM;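 the screen sought inhibitors and activators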;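 further: scaled between full activation by ribose 5 phosphate and full inhibition by luteolin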
ALOX15 inhib: 15-hLO (ALOX15) enzyme inhibition; purified 15hLO-1, xylenol orange hydroperoxide absorbance; P16050; Potency, µM (top dose mostly 57.1 µM), for inactives: top-dose activity change, negative = inhibition, actives largely listed as inhibitors; hit rate 1.4% among 74,000; further: nearly all actives have a fitted effect of over 55% in size
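40 nM 15hLO-1 + cpd, 15 min RT; start w/ 50 uM AA (final), 6 min RT; stop/detect w/ 200 uM XO + 300 uM Fe(II) in 50 mM H2SO4, 30 min; A573/A405. Buffer 25 mM Hepes pH 7.5, 0.01% Triton X-100. No-enzyme wells as negative control.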
Tau fil binding: binds recombinant human tau filaments; P10636; Potency, µM (series often up to 57.1 µM), for inactives: top-dose activity change, negative = inhibition; recombinant tau filaments, thioflavin S fluorescence, 15 h; filaments grown with octadecylsulfate alongside compound; hit rate 2% among 71,000;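 further: actives lower thioflavin S fluorescence by blocking filaments or displacing dye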
Target sequence (P10636 whole entry, looked up): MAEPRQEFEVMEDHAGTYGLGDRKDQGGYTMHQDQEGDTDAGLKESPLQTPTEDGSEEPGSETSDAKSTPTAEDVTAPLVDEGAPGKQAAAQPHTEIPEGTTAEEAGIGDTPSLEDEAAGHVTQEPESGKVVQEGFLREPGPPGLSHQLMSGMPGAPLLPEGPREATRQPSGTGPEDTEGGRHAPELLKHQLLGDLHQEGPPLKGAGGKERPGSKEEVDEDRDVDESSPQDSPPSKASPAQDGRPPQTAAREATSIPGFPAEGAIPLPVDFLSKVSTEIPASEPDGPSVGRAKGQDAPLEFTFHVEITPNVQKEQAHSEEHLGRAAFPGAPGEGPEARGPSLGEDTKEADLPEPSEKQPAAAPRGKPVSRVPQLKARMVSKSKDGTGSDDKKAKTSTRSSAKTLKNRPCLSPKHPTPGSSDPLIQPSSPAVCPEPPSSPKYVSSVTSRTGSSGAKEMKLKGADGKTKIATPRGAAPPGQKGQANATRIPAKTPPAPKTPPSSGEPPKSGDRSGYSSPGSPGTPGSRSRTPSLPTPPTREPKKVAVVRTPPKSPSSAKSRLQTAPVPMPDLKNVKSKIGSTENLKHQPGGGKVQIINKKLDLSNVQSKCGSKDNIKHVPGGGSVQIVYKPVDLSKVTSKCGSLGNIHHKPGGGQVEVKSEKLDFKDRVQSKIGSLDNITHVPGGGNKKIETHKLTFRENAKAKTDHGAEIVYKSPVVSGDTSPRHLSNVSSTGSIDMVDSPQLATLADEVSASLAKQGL
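ThS-based fibril read: tau 1 uM final, inducer ODS 30 uM final, 37 C for 15 h, ex 450/em 510 nm.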
ERK AVP block: inhibitors of vasopressin-stimulated ERK signaling pathway | HEK293-V1b, vasopressin-stimulated pERK AlphaScreen | Potency, µM (series often up to 57.5 µM), inactives show at the highest dose activity, negative = inhibition, hits mostly inhibitors | hit rate 0.99% among 72,000; further: nearly all actives have a fitted effect of over 55% in size
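Overnight-seeded V1b-HEK293 cells in 1% FBS got compound, then vasopressin (25 nM final, 5 min, 37C), then lysis buffer. AlphaScreen detection of phospho-ERK; activity normalized to basal and full-stimulation controls.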
Luciferase inh: blocks Photinus pyralis firefly luciferase activity; P08659; purified firefly luciferase, luminescence, 8 min; Potency, µM (highest dose often 57.1 µM), for inactives: top-dose activity change, negative = inhibition, most hits filed as inhibitors; hit rate 2.2% among 72,000; further: nearly all actives have a fitted effect of over 40% in size
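Here, luciferase activity is measured as luminescence following an 8 min room-temperature reaction at 10 uM ATP, pH 7.2. Every library sample is titrated.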
* marks the source's active call; other numbers are inactive results; i = inactive; ? = inconclusive; · = not tested or not shown; ! = not confirmed by another sample; [ ] = remark or other dose. Unless noted, the call rests on the fitted dose curve; in most records, active means well fitted curve in the direction sought with a large enough effect; inconclusive means small, poorly fitted or top-dose-only effect, or another doubt; inactive means no such curve, though single readings can be large; an effect the other way counts as inactive or inconclusive. Unless noted, on the % scale 0 is the no-effect control and ±100 the full control effect; potency means the concentration at half of the fitted maximal effect.

SMILES	Hsp90 Hop PPI	Bst PK mod	ALOX15 inhib	Tau fil binding	ERK AVP block	Luciferase inh
Ic1ccc2c(c1)N(c1ccccc1)c1cc(Nc3ccc4nc5ccc(I)cc5[n+](-c5ccccc5)c4c3)ccc1N2	-8%[11 µM]	·	-24%[11.4 µM]	4µM*	8%[11.5 µM]	-4%[11.4 µM]
C=C(C)C(O)/C=C/c1ccccc1OC (stereo not given)	·	·	4%[11.4 µM]	·	11%[11.5 µM]	·
COc1cccc(Nc2ncc3nc(CCc4ccccc4)c(=O)n(C)c3n2)c1	-6%	·	0%	13%	-10%	1%[11.4 µM]
Cc1ccc(C2NC(=O)c3c(sc4c3CCN(C)C4)N2)s1 (stereo not given)	-11%	·	?	i	-11%	-16%
CCCCC(CC)Cn1c2nc3ccccc3nc2c2c(=N)oc(C)nc21 (stereo not given)	0%	>57	-10%	2.5µM*	24%	7%
COc1ccc(N2CCN(C(=O)c3ccc(C)c(Cl)c3)CC2)cc1	-7%	6.4*	-4%	?	-16%	1%
O=c1cc(-c2ccccc2)oc2cc(O[C@H]3O[C@H](CO)[C@@H](O)[C@H](O)[C@@H]3O)c(O)c(O)c12	-6%	·	·	?	·	-1%[11.4 µM]
Cc1cccc(CNc2ncnc3ccc(-c4cccnc4)cc23)c1	-10%	·	?	23%	2µM*	-3%[2.29 µM]
Cc1ccc(OCc2nnc(SCC(=O)c3ccccc3)n2Cc2ccco2)cc1	-4%	>57	-15%	49%	-30%	-1%
CC(C)c1ccc(C(=O)Nc2ccc(N3CCOCC3)cc2)cc1	-3%	·	7%	72%	-15%	-9%
O=C(NCc1ccco1)c1cc(-c2ccc3c(c2)OCO3)on1	4%	>57	-4%	42%	25%	-8%
C[C@@H](CN1c2ccccc2Sc2ccccc21)N(C)C	0%[26 µM]	·	16µM*!	13µM*!	7%[25.7 µM]	1%[25.5 µM]
O=C(N1CCOCC1)N1CCN(c2nc(-c3ccc(F)cc3)cs2)CC1	-6%	i	-9%	18%	0%	16µM*
c1coc(-c2nc3ccccc3nc2-c2ccco2)c1	-8%	·	25µM*	13µM*	-6%	-14%
COc1cccc([C@H]2Oc3ccc(OC)cc3/C(=N\O[C@@H](C)c3cn([C@H](CO)Cc4ccccc4)nn3)[C@@H]2O)c1	·	·	6%[11.4 µM]	·	0%[11.5 µM]	0%[11.4 µM]
N#C/C(=C\c1c[nH]c2ccccc12)C(=O)c1ccc(O)c(O)c1	?	·	0.25µM*	-2%	?	-2%
O=C(O)c1cccc(OCCO)c1	0%[11 µM]	·	9%[11.4 µM]	3%[11.4 µM]	12%[11.5 µM]	1%[11.4 µM]
COc1ccc2oc(C(=O)c3ccccc3)c(NC(=O)CN3CCN(C)CC3)c2c1	-5%	i	-4%	4µM*	-18%	-1%
CCCn1c(-c2ccc(F)cc2)nc2c(NCCN(C(C)C)C(C)C)nc(C)nc21	-2%	·	-3%	72%	-18%	·
Cc1ccc2nc(-c3cccnc3)oc2c1	3%	i	13%	1%	12%	25µM*
COc1ccc(NC(=O)N2CC[C@@]3(CCCN(C(=O)c4cccc(F)c4)C3)C2)cc1	-9%	·	0%	0%	30%	0%[11.4 µM]
NC(=O)[C@@H]1CCCNC1	-3%[11 µM]	·	-2%[11.4 µM]	0%[11.4 µM]	-5%[11.5 µM]	0%[11.4 µM]
NC(=O)c1ncn([C@@H]2O[C@@H](CO)[C@@H](O)[C@H]2O)n1	1%	·	·	-6%	·	-1%
O=C(CSc1nnnn1C1CCCC1)c1ccc2c(c1)OCCO2	6%	i	-2%	5%	-6%	7.9µM*
COc1ccc(CCN(C)CCCOc2ccc(S(=O)(=O)c3[nH]c4ccccc4c3C(C)C)cc2)cc1OC	?	·	-1%[25.6 µM]	-46%	-1%	1%
SMILES	Hsp90 Hop PPI	Bst PK mod	ALOX15 inhib	Tau fil binding	ERK AVP block	Luciferase inh
CC(C)(C)N1C(=O)[C@H]2[C@H]3[C@H](O)[C@H](O)C/C(=N/NC(=O)OCc4ccccc4)[C@H]3CC[C@@H]2C1=O	·	·	6%[11.4 µM]	·	-2%[11.5 µM]	0%[11.4 µM]
O=C(Nc1cccc(F)c1)c1c(F)c(F)c(F)c(F)c1F	7%	>57	1%	-14%	10%	3%
Cc1ccc(C(C(=O)NC2CCCC2)N(C(=O)c2csnn2)C2CCCC2)o1 (stereo not given)	2%	>57	5%	11%	-4%	4%
COc1ccc(-c2nc3cnc(N4CCOCC4)nc3n(CCc3ccccc3)c2=O)cc1	24%	·	?	87%	17%	-1%[11.4 µM]
Cc1csc(SCC(=O)c2ccc(S(=O)(=O)N3CCOCC3)cc2)n1	-7%	>57	20µM*	-9%	?	0%
Cn1cccc1Cc1nnc(SCC(=O)Nc2nccs2)n1CCc1ccccc1	-14%	·	?	13%	16µM*	-2%
CCn1c2ccccc2c2cc(NC(=O)N3CCOCC3)ccc21	-3%	·	-5%	-20%	-25%	-3%
CS(=O)(=O)Nc1cccc(-c2nccc(-n3ccnc3)n2)c1	-13%	·	20µM*	-12%	-18%	0%[2.29 µM]
CCOc1ccc(NC(=O)c2ccncc2)cc1	-3%	·	5%	4%	10%	-10%
Cn1nnnc1SCc1ccc(C(=O)Nc2nccs2)cc1	-1%	1*	?	2.5µM*	-19%	1µM*
CNc1nn(-c2cccc(Cl)c2)nc1N	-26%	·	-7%	16µM*	2%	-22%
O=C(Nc1ccc2c(c1)OCCO2)c1c(F)cccc1F	-3%	·	4%	0%	-7%	13µM*
COc1ccc(N2C(=O)CC(Sc3nnc(-c4ccccc4)o3)C2=O)cc1 (stereo not given)	-7%[11 µM]	·	-12%[11.4 µM]	-3%[11.4 µM]	-14%	-11%
Oc1ccc(Nc2nc(-c3ccc(O)cc3)cs2)cc1	-27%	8*	?	?	-19%	16µM*
N#CCCN1CCN(C(=S)c2ccc(-c3ccc(Cl)cc3)o2)CC1	?	?	-21%	25µM*	6%	-11%
COc1cc2ccc(=O)oc2c(O)c1O	-2%	·	13µM*!	?	?	2%[11.4 µM]
Cc1c(-c2ccc(O)cc2)nn(-c2ccc(O)cc2)c1-c1ccc(OCCN2CCCCC2)cc1	-15%	·	?	?	16%	-1%
COC(=O)[C@@H]1C[C@H]1[C@@H](NC(=O)OCc1ccccc1)c1ccccc1	-3%	·	·	-3%	·	·
CCCCn1nc(NC(=O)c2cccs2)c2cc3cc(OC)ccc3nc21	20µM*	·	?	67%	81%	?
OCc1nc2ccccc2n1CCCOc1ccccc1	·	·	11%	·	·	·
CC(=NC1CCCCC1)C1=C(O)c2ccccc2C1=O	-5%	·	0%	16µM*	?	7.9µM*
COc1cccc(Cn2c(=O)cnc3cnc(N4CCOCC4)nc32)c1	3%	·	-11%	1%	?	0%[11.4 µM]
O=C(Nc1cccc2cccc(NC(=O)c3ccco3)c12)c1ccco1	-16%	>57	-14%	13µM*	-22%	2%
CC(=O)[C@H](C(=N)C#N)C(=O)Nc1ccccc1	-2%[11 µM]	·	2%[11.4 µM]	2%[11.4 µM]	-10%[11.5 µM]	0%[11.4 µM]
